# Among all 1,300 compounds or so, about 25 (2%) were called active. The rule behind the calls is not given here. The sample as a whole holds a higher share of actives than the screen did.
# Target: Estrogen receptor (Homo sapiens) (UniProt P03372)
# Experiment: blockers of coactivator recruitment to ERα – biochemical, LOPAC library, TR-FRET, primary screen (AID 694);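 note: receptor was agonist-bound with estradiol present during the assay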
# Conditions: TR-FRET ERalpha-coactivator peptide binding, stronger effect = higher value
# Chain of Estrogen receptor (Homo sapiens) (P03372 whole entry, looked up): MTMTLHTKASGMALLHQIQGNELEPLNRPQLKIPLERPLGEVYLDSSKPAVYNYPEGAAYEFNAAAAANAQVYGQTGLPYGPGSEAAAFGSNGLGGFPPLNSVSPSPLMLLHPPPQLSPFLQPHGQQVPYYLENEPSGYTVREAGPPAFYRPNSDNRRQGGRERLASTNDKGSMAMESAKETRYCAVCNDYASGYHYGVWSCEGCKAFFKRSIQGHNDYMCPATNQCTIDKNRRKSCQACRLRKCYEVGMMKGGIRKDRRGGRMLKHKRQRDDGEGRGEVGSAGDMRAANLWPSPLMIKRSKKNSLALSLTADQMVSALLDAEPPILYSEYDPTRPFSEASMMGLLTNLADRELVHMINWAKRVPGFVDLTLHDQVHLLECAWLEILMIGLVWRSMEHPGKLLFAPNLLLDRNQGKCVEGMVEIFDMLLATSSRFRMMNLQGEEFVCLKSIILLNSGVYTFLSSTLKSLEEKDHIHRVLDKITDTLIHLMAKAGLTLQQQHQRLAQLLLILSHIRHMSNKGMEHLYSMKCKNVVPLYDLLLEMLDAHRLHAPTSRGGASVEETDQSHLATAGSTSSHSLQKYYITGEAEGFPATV
SMILES,inhibition (at 45 µM),"inhibition (inhibition, at 15 µM) [%]"
O=Nc1ccc2oc(=O)ccc2c1,0.4% (inactive),0.59
NS(=O)(=O)c1cc2c(cc1Cl)NC=NS2(=O)=O,-2.72% (inactive),1.82
CC(=O)NCCc1c[nH]c2ccc(O)cc12,-5.1% (inactive),4.29
NC(CCCP(=O)(O)O)C(=O)O (stereo not given),-8.81% (inactive),-3.89
C/C=C1\C(=O)CC2C3CCC4=CC(=O)CC[C@]4(C)C3CC[C@]12C (stereo not given in full),-2.62% (inactive),-5.45
CC(C)C[C@H](NC(=O)[C@H](O)[C@H](N)Cc1ccccc1)C(=O)O,-1.92% (inactive),-0.07
N#CC(Cc1ccc(O)c(O)c1)C(=O)N1CCc2ccccc21 (stereo not given),4.21% (inactive),-5.26
COc1ccccc1N1CCN(CCCNc2c(C)c(=O)n(C)c(=O)n2C)CC1,-0.24% (inactive),1.69
CN(C)CCOC(c1ccccc1)c1ccccc1,0% (inactive),1.48
CSC(N)=NCCC[C@H](N)C(=O)O,0.58% (inactive),-0.49
Nc1ncn([C@@H]2O[C@H](CO)[C@@H](O)[C@H]2O)c(=O)n1,-1.93% (inactive),-4.32
N[C@@H](CCC(=O)N[C@H](CSN=O)C(=O)NCC(=O)O)C(=O)O,1.19% (inactive),3.44
COc1cc(=O)n(C)c2c(OCC(O)C(C)(C)O)cccc12 (stereo not given),-4.43% (inactive),3.61
O=C(O)Cc1ccc(O)c(O)c1,13.3% (inactive),9.47
CN1C(C)(C)CCCC1(C)C,-1.09% (inactive),-2.02
O=c1[nH]c2cc(Cl)c(Cl)cc2[nH]c1=O,-4.07% (inactive),3.65
CN[C@H](CC(=O)O)C(=O)O,-0.69% (inactive),-0.99
NCCC(=O)NCCc1cnc[nH]1,-9.27% (inactive),2.24
CN(C)C(=O)/N=N/C(=O)N(C)C,-2.24% (inactive),-4.27
C[C@@H](Oc1ccc(Oc2cnc3ccc(Cl)cc3n2)cc1)C(=O)O,-0.82% (inactive),-2.92
[N-]=[N+]=Nc1ccc(C(=O)CSC[C@H](NC(=O)CC[C@H](N)C(=O)O)C(=O)NCC(=O)O)cc1,75.4% [fluorescence artefact?] (active),74
CN1CCc2c(cc(O)c(O)c2Cl)C(c2cccc(Cl)c2)C1 (stereo not given),7.51% (inactive),4.56
N=c1c[n+](N2CCOCC2)[n-]o1,3.79% (inactive),4.24
Cc1cc2c(cc1Cl)N(C(=O)Nc1ccnc3ccccc13)CC2,-4.11% (inactive),1.97
COc1ccc2c(c1)c(CC(=O)N1CCOCC1)c(C)n2C(=O)c1ccc(Cl)cc1,2.58% (inactive),0.53

# — PubChem BioAssay AID694 (Emory University Molecular Libraries Screening Center, 2007)
